# Assay outcomes (PubChem)
# Rab9 promoter act – qHTS Assay for Rab9 Promoter Activators; Huh7 Rab9 promoter-luciferase reporter, luminescence, 24 h; Potency, µM (doses to about 9.22 µM), without a hit: at the highest dose activation, negative = inhibition, most hits filed as activators; 320,000 tested, 2.8% active; AID 485297, 2010; further: % of control where 0% means no effect; nearly all actives have a fitted effect of over 60% in size
#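 Quantitative HTS format; Huh7 Rab9-luciferase reporter cells (1500/well) receive compound 2 h post-plating, incubate 24 h at 37 °C, then get luciferase reagent for 10 min before luminescence reading.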
# SMN2 splice enh – qHTS Assay for Enhancers of SMN2 Splice Variant Expression; Potency, µM (series often up to 46.1 µM), inactives show at the top dose activity change, positive = activation, actives largely listed as activators; 210,000 tested, 2.8% active; HEK293 SMN2-luciferase splicing reporter, luminescence, 30-36 h; further: % of control where 0% means no effect; nearly all actives have a fitted effect of over 55% in size
#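 HEK293 cells carry an SMN2 minigene-luciferase reporter in which exon 7 inclusion puts luciferase in frame. Cells were seeded at 2000 cells/well, attached for 10-12 hours, then exposed to compounds for 30-36 hours at 37C before ONE-Glo luminescence.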
# FLuc modulator – qHTS profiling assay for firefly luciferase inhibitor/activator using purifed enzyme and Km concentrations of substrates (counterscreen for miR-21 project); 360,000 tested, 6.9% active; purified FLuc, Km substrates, luminescence inhibition; Potency, µM (series often up to 57.5 µM), without a hit: at the top dose activity change, negative = inhibition, hits mostly inhibitors; Luciferin 4-monooxygenase (Photinus pyralis), P08659;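 further: plate controls were vehicle for no effect and reference inhibitor for full effect; nearly all actives have a fitted effect of over 55% in size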
# Target sequence (P08659 whole entry, looked up): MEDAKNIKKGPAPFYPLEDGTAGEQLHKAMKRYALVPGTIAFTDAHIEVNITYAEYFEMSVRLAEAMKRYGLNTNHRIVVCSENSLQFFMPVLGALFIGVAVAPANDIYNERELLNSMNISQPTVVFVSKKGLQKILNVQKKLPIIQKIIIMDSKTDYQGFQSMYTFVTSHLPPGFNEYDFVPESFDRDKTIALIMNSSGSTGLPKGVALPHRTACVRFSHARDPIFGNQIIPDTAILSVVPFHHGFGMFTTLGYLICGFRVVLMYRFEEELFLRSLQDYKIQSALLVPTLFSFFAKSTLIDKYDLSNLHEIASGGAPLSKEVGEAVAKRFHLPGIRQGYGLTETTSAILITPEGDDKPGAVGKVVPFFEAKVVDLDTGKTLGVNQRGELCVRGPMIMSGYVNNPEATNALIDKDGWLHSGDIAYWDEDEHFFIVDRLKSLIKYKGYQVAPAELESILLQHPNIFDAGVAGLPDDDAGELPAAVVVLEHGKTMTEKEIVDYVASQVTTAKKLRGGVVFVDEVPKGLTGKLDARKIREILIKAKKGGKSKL
#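 Purified P. pyralis luciferase (10nM final) with 10uM D-luciferin and 10uM ATP (Km levels) in 50mM Tris acetate pH 7.5, 10mM Mg acetate, 0.01% Tween-20, 0.05% BSA; qHTS 6-point titration, ~60 µM downward; luminescence read.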
# NPC1 promoter act – qHTS Assay for NPC1 Promoter Activators | Huh7 NPC1 promoter luciferase reporter, 24 h | Potency, µM (titrated, usually from 9.22 µM), for the others: at the top dose activation, most hits filed as activators | 320,000 tested, 2.4% active | AID 485313, 2010; further: % of control where 0% means no effect; nearly all actives have a fitted effect of over 60% in size
#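 Cells: Huh7 expressing luciferase under the NPC1 promoter, 1500/well. Seeded 2 h, compound added, incubated 24 h at 37 °C. Luciferase reagent, 10 min ambient, then luminescence.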
# Luc counter – Counterscreen for Luciferase (Kinase-Glo TM) Inhibition; Luciferin 4-monooxygenase (Photuris pensylvanica), Q27757; Kinase-Glo luciferase, ATP luminescence, 8 min; Potency, µM (series often up to 38.3 µM), inactives show top-dose activity change, negative = inhibition, actives largely listed as inhibitors; 200,000 tested, 0.28% active; AID 1379, 2008; further: on the % scale 0 is the no-effect control and ±100 the full control effect; nearly all actives have a fitted effect of over 60% in size
#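 Compounds were added to a substrate mix at pH 7.2 (50 mM imidazole, 10 uM ATP, within the enzyme's linear range), followed by Kinase-Glo detection reagent; luminescence was measured after 8 minutes at ambient temperature.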
# ELG1 genotox – qHTS screen for small molecules that induce genotoxicity in human embryonic kidney (HEK293T) cells expressing luciferase-tagged ELG1 | HEK293T ELG1-luciferase reporter, luminescence, 16 h | 330,000 tested, 1.3% active | AID 504466, 2011 | Potency, µM (top dose mostly 46 µM), without a hit: at the top dose activity change, positive = activation, most hits filed as activators; further: % of control where 0% means no effect; nearly all actives have a fitted effect of over 60% in size
#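 Luminescence read-out: rising ELG1-luciferase signal, reflecting elevated ELG1 protein under genetic stress, flags genotoxic compounds. Cells were treated for 16 hr at 37 °C before ONE-Glo detection.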
# * = called active by the depositor; ? = inconclusive; . = no result shown; [ ] = dose if it differs, or a comment. An excerpt weighted towards active compounds, which were near 7.5% of everything screened. The call rests on the fitted dose curve; in most records, active means well fitted curve in the direction sought with a large enough effect; inconclusive means small, poorly fitted or top-dose-only effect, or another doubt; inactive means no such curve, though single readings can be large; an effect the other way counts as inactive or inconclusive. Potency means the concentration at half of the fitted maximal effect.
SMILES,Rab9 promoter act,SMN2 splice enh,FLuc modulator,NPC1 promoter act,Luc counter,ELG1 genotox
O=C(O)c1cncc(C#CCC2CCCCC2)c1,2.82µM*,.,?,?,.,0.7%
CS(=O)(=O)N1CCC(Oc2ccccc2C(=O)NC(C2CC2)C2CC2)CC1,0.8%,.,-12.9%,-1.6%,-1.9%,0.6%
O=C(NCc1ccco1)c1ccc2c(c1)N(Cc1ccccc1F)C(=O)c1ccccc1S2(=O)=O,.,1.7%,-4.6%,.,.,.
Cc1ccccc1CN1c2ccccc2-c2nc(SCC(=O)Nc3cc(F)ccc3F)ncc2S1(=O)=O,.,.,-3.0%,.,.,.
Cc1cc(N2CCOCC2)ccc1/C=C1/SC(=O)NC1=O,?,22.4µM*,15.1µM*,?,12.7%,?
COc1cccc(C2=NOC(C(=O)NC(C)C)C2)c1 (stereo unspecified),-3.9%,1.5%,-1.9%,1.0%,5.4%,1.3%
CCc1ccc(-c2cn3nc(C)c(C)nc3n2)cc1,?,-17.8%,0.379µM*,0.0891µM*,-4.0%,0.1%
CC(C)(C)c1ccc(NC(=O)CCNC(=O)c2ccco2)cc1,0.3%,.,?,1.9%,.,5.7%
CCOC(=O)c1cnc2cc3c(cn2c1=O)CCCC3,3.16µM*,16.4%,23.9µM*,?,-2.3%,28.4%
CCCCOC(=O)Nc1cccc(C(=O)OCC)c1,0.316µM*,?,?,0.224µM*,-2.7%,?
COc1ccccc1NC(=O)Nc1cccc(C(=O)O)c1,?,-13.6%,12µM*,?,-6.0%,0.6%
COc1ccc([C@H]2CC(=O)C=C(c3ccc(OC)c(F)c3)C2)cc1,13.0%,.,-2.3%,10.5%,.,3.7%
Cc1cc(C)n(-c2ccc(C(=O)Nc3nc4ccccc4s3)cc2)n1,?,17.3%,2.69µM*,2.51µM*,-5.3%,?
COc1ccc(Cl)cc1NC(=O)CN(C)C(=O)c1n[nH]c2ccccc12,-5.5%,.,1.4%,-0.2%,.,-16.4%
COc1ccc(OC)c(NC(=O)c2csnn2)c1,.,.,0.4%,.,.,.
CC(=O)c1cccc(NC(=O)N2CCC(c3ccc(C)cc3)C2)c1 (stereo unspecified),14.6%,.,16.9µM*,?,.,2.6%
O=C(Nc1ncn[nH]1)c1cccc(F)c1,-1.5%,.,-0.1%,-1.6%,.,2.0%
O=C(CN1CCCc2ccccc21)N/N=C/c1ccccc1,0.5%,-3.2%,-15.1%,-5.6%,0.4%,1.6%
[O-][n+]1c(/C=C/c2ccccc2)ccc2ccccc21,2.82µM*,.,0.849µM*,3.98µM*,.,6.51µM*
O=C(COc1ccccc1)Nc1ccc(-c2ccc(N3CCOCC3)nn2)cc1,2.24µM*,.,?,?,.,?
CCOC(=O)c1sc(N)c(C(=O)OCC)c1C,?,.,21.3µM*,?,.,?
COc1cc(NC(=O)CCCN2C(=O)NC(C)(C)C2=O)cc(OC)c1,-0.2%,.,-1.6%,1.2%,.,0.5%
COc1ccccc1-c1nnc(NC(=O)CSc2nncn2C)s1,?,11.2µM*,0.757µM*,?,-1.6%,5.7%
COc1ccc(/C=C2/CCc3ccccc3C2=O)cc1CN1CCOCC1,-0.3%,-15.0%,9.53µM*,-1.2%,0.9%,17.6%
O=c1/c(=C\c2cccnc2)sc2nc3ccccc3n12,-1.8%,?,-16.0%[2.3 µM],-5.4%,-2.7%,?
SMILES,Rab9 promoter act,SMN2 splice enh,FLuc modulator,NPC1 promoter act,Luc counter,ELG1 genotox
Cc1ccc(C(=O)Nc2ncn[nH]2)cc1,10.7%,.,?,-2.9%,.,9.0%
Cc1cc(/C=N/NC(=O)C(O)(c2ccccc2)c2ccccc2)c(C)n1-c1ccccc1,-1.1%,?,?,-3.7%,-0.2%,-3.0%
CC1Cc2cc(/C=C3/SC(=S)N(C)C3=O)ccc2O1 (stereo unspecified),?,.,1.07µM*,?,.,?
Nc1nc2ccccc2n1/N=C/c1ccc(-c2ccccc2)o1,3.98µM*,27.1%,?,?,-2.8%,?
COc1ccc(-n2nc(C(=O)NCC(=O)N3CCCC3)c3ccccc3c2=O)cc1,-0.1%,.,12µM*,2.9%,.,2.5%
CC1CCc2onc(C(=O)N3CCN(c4ccc(F)cc4)CC3)c2C1 (stereo unspecified),.,.,-9.8%,.,.,.
COc1ccc(/C=N/NC(=O)C2COc3ccccc3O2)cc1OC (stereo unspecified),1.0%,5.0%,19µM*,-1.9%,-3.2%,6.6%
Cc1nnc(NC(=O)CSCc2cc(=O)c3ccccc3[nH]2)s1,-2.3%,.,-1.5%,-5.0%,.,.
CCN1CCN(Cc2c(O)ccc3c2O/C(=C\c2ccc(C)cc2)C3=O)CC1,-2.3%,-0.5%,?,-12.3%,-1.8%,-1.6%
O=C(N/N=C/c1ccccn1)c1cccc([N+](=O)[O-])c1,3.8%,10.5%,-17.0%,-5.1%,-0.2%,?
Cn1c(-c2ccc(F)cc2)cnc1SCC(=O)Nc1ccccc1,-12.9%,-0.4%,-3.3%,-3.6%,1.5%,-6.0%
Oc1ccccc1CNc1ccc2c(c1)OCCO2,3.55µM*,.,12µM*,14.4%,-5.0%,?
CCOC(=O)c1sc(NC(=O)Cc2ccc(C)cc2)nc1C,-2.6%,5.6%,-16.1%,-4.9%,0.6%,-4.7%
Cc1ccc(-c2noc(-c3ccccc3NC(=O)C3CC(=O)N(c4cccc(C)c4)C3)n2)cc1 (stereo unspecified),.,.,-4.8%,.,.,.
COc1ccccc1NC(=O)c1ccccc1C(=O)N(C)Cc1ccccc1,.,.,.,.,.,-2.8%
O=C(Oc1ccc2c3c(c(=O)oc2c1)CCC3)c1ccco1,-0.2%,12.8%,13.5µM*,1.0%,-7.2%,8.2%
CC(=O)c1cc2c(cc1NS(=O)(=O)c1cccc(C(=O)O)c1)OCO2,-1.7%,.,1.7%,1.2%,.,2.5%
O=C(CCn1cnnn1)N1CCCC(Nc2ccc(F)c(F)c2)C1 (stereo unspecified),-1.9%,.,-0.5%,1.6%,.,7.1%
Cc1ccc(C2CCN(C(=O)Nc3ccc(F)cc3)C2)cc1 (stereo unspecified),?,.,23.9µM*,?,.,?
